Screening results (PubChem)
Compounds with a hit are over-represented: about 5.4% of the library has one in this group of screens.
HSF1 inhib = HSF1 inhibitors in luciferase reporter cells, primary screen, cell-based, NIH3T3, luminescence | NIH3T3-HGL HSE-luciferase, MG132-induced, luminescence 8 h; stronger effect = lower value | activity change, negative = inhibition, % at 7.5 µM (by protocol) | actives 0.77% (n = 300,000) | AID 2098, 2009;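 active = more than half of replicate wells show activity change below -50%, luminescence cut by over half; inconclusive = some wells, but at most half, below -50%; inactive = no replicate well below -50%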;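 note: luciferase reports HSF-1 transcriptional activity via heat shock element; 0% = median of DMSO wells and -100% = zero luminescence signal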
FXN GAA850 act = FXN promoter activators, primary screen, cell-based, luciferase luminescence, HEK293 lucGAA850; HEK293 lucGAA850 FXN promoter luciferase reporter, 24 h; percent of 10 µM SAHA response; activation, % at 6 µM; actives 0.56% (n = 360,000);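 active = activation above the average of all compounds screened plus 3 SD, cutoff fixed separately per campaign, cut at about 7.5% in these data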;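 note: 0% = DMSO wells and 100% = 10 µM SAHA wells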
HSF-1 act = HSF-1 activators, primary screen, NIH3T3-HGL cells, MG132 stress, luminescence, single point | NIH3T3-HGL HSF-1 luciferase reporter, 8 h; 100% = twice DMSO control signal | activation, % at 9 µM | actives 1.7% (n = 300,000);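 active = mean replicate activation of at least 50% with a set share of replicates each reaching 50%; inconclusive = only one of those two conditions met; inactive = mean below 50% and too few replicates reaching it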;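 note: 0% = median of the neutral control wells and 100% = twice that signal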
AHR activator = AHR activators, primary screen, cell-based, luminescence, luciferase reporter, human | AHR-responsive luciferase reporter cells | actives 2.5% (n = 320,000) | Aryl hydrocarbon receptor (Homo sapiens), P35869 | activation, % at 5 µM; in the data active = activation above about 47%;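 note: 0% = vehicle wells and 100% = reference agonist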
DAX1 inh = DAX1 (NR0B1) inhibitors, primary screen, cell-based, HEK293, Gal4-DAX1, luciferase luminescence; HEK293 Gal4-DAX1 luciferase reporter; inhibition, % at 6.75 µM; actives 0.99% (n = 340,000); AID 504766, 2011;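 active = inhibition above the mean over all tested compounds plus 3 SD, cut at about 4.2% in these data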;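 note: 0% = DAX1-transfected cells with DMSO and 100% = empty-vector control cells with DMSO; inhibition shows as a rise in luminescence from relieved DAX1 repression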
The depositor's hits bear a star; ? = inconclusive; nt = not tested or not shown.

SMILES	HSF1 inhib	FXN GAA850 act	HSF-1 act	AHR activator	DAX1 inh
Nc1cccc(-c2cn3cc(C(F)(F)F)cc(Cl)c3n2)c1	-14	1	-19	63*	1
O=C(CCCn1c(=S)[nH]c2ccccc2c1=O)NCCSCc1ccccc1	-6	1	-16	1	0
CCCCOC(=O)CCc1c(C)n[nH]c1C	22	2	63*	0	nt
CC1CCCN(c2ncnc3c2cnn3-c2ccc(Cl)cc2)C1 (centres undefined)	-90*	-15	-92	-3	-4
COc1cc(Cl)ccc1OCc1cc(C(=O)N2C[C@@H]3CCC[C@H]2C3)no1	32	5	56*	21	1
COc1cc(C(=O)NCc2nnc(SCC(=O)NCCc3ccccc3)o2)cc(OC)c1OC	1	1	3	-1	0
O=C(Nc1ccc(Cl)cn1)c1ccc2ccccc2n1	19	1	16	37	2
COc1cccc(CCNC(=O)c2cc(COc3ccc(C)c(C)c3)on2)c1OC	nt	2	nt	nt	4.4*
CN(c1ccc(O)cc1)c1nc(-c2cccs2)cs1	-1	1	12	47*	1
O=c1c2ccccc2nc(/C=C/c2ccccc2)n1CCc1ccccc1	7	0	11	9	0
COC(=O)c1oc2ccccc2c1N	3	2	-13	77*	0
Cc1ccccc1NC(=O)c1nc2nccc(C)n2n1	4	2	18	18	0
O=c1c2ccccc2nnn1COc1cccc(Cl)c1	55	2	74*	4	2
CCCCC(=O)Nc1ccc(C(=O)N2CCN(C)CC2)cc1	7	-1	5	-2	0
COc1ccc(Cl)cc1NC(=O)CN(C)C(=O)Cn1cnc2c1c(=O)n(C)c(=O)n2C	-74*	3	-80	-2	1
COc1ccccc1N1CCN(c2cc(=O)n(-c3ccc(Cl)cc3)c(=O)[nH]2)CC1	1	3	1	-2	-1
COc1ccc2nc3sc(C(=O)NCc4cccs4)c(N)c3cc2c1	31	nt	55*	-5	nt
O=C(Nc1ccc2c(c1)OCO2)c1ccc[n+]([O-])c1	4	1	5	48*	0
C[C@H]1CN([C@@H](C)CO)C(=O)c2cc(C#Cc3ccccn3)cnc2O[C@@H]1CN(C)Cc1ccccc1	nt	0	nt	nt	0
O=C(Nc1ccccc1O)c1ccccc1O	12	2	33	131*	-3
C=CCOn1c(=O)c(-c2cc3ccccc3o2)[n+]([O-])c2ccccc21	13	4	37	64*	2
COc1ccc(OCc2cccc(C(=O)Nc3cc(C)on3)c2)cc1	-18	-1	-21	-11	-4
Cc1ccc(NC(=S)NC(=O)C2CCCC2)cc1C	10	5	18	3	1
CCN1C(=O)/C(=C\c2ccc(-c3cccc(C(=O)OC)c3)o2)SC1=Nc1ccc(C(=O)O)cc1	1	nt	-1	1	nt
CCCCCn1cnc2sc(-c3ccccc3)cc2c1=O	30	4	57*	-8	0
SMILES	HSF1 inhib	FXN GAA850 act	HSF-1 act	AHR activator	DAX1 inh
CN(CC(=O)Nc1ccc(F)cc1)C(=O)COC(=O)c1cc(S(=O)(=O)N(C)C)ccc1N1CCCC1	-68*	-1	-74	-1	-1
CCCC(=O)Oc1ccc(-c2nccc(C(OC)OC)n2)cc1	-2	1	13	3	4.3*
S=C(Nc1ccc(N2CCOCC2)cc1)Nc1ccc2snnc2c1	20	-5	30	55*	0
CCN(CC)C1Oc2cc3c(cc2C(c2cc(OC)c(OC)c(OC)c2)C1C)OCO3 (centres undefined)	nt	-2	nt	nt	2
COc1ccc(C(=O)/C=C/Nc2ccccn2)c(OC)c1	35	3	74*	-5	nt
Cn1c(CNC(=O)c2ccc3c(c2)OCO3)nnc1SCC(=O)Nc1ccc(F)cc1	-4	-1	4	0	2
CCc1ccc(NC(=O)c2cc(-c3ccco3)on2)cc1	39	1	80*	-2	-1
CCNc1nc(-c2cc(C)n(Cc3ccco3)c2C)cs1	-3	-1	-3	3	5.0*
CC(C)(C)n1nnnc1C(c1cccnc1)N1CCN(c2ccccc2)CC1 (centres undefined)	-1	-1	-10	-1	3
COC(=O)N1CCCCC1c1cc(C(=O)Nc2ccc(OC)cc2C)no1 (centres undefined)	nt	1	nt	nt	nt
CCCn1nc(NC(=O)CC(C)C)c2cc3cccc(C)c3nc21	-6	-1	-9	5	3
CCOc1ccccc1C(=O)Nc1nncs1	-2	0	-1	15	-1
NNC(=O)c1cccc(COc2cccc(Br)c2)c1	10	4	3	51*	0
COc1ccc(NC(=O)c2[nH]c(C)c(C(C)=O)c2C)cc1	13	2	27	61*	0
COc1ccc(NC(=O)N2CCc3ccccc3C2)c(OC)c1	10	5	3	33	1
CCOc1cc(C(=O)Nc2ccc(NC(C)=O)cc2)ccc1OCC(=O)N1CCCCC1	5	2	-2	0	-2
COc1ccc(C2c3[nH]c4ccccc4c3CCN2Cc2ccoc2)c(F)c1 (centres undefined)	7	-2	5	47*	-1
Cc1c(C)c2c(OCC(=O)NCc3ccncc3)cc3c(c2oc1=O)CCC(C)(C)O3	2	0	28	3	5.9*
Cc1cc(OC(C)C(=O)NCCCn2ccnc2)c2c(C)c(C)c(=O)oc2c1 (centres undefined)	-1	1	-6	8	0
CCc1nc2c(OCc3ccc(Cl)cc3Cl)cccn2c1N(C=O)Cc1ccc(OC)cc1	nt	-2	nt	nt	nt
C[C@H](CO)N1C[C@H](C)[C@@H](CN(C)S(=O)(=O)c2ccccc2)Oc2c(NC(=O)C3CCCCC3)cccc2C1=O	nt	-2	nt	1	0
O=C(NCCS(=O)(=O)NCCc1ccccc1)c1ccc2c(c1)OCO2	18	6	35	9	4.3*
Cc1cc(C)n2nnnc2n1	-11	-2	-1	0	2
O=C(Nc1cccc(Cl)c1)Nc1sccc1-c1nc2ccccc2s1	-44	1	-41	49*	nt
O=C(CSc1nccn1-c1cccc(Cl)c1)NC1CCCC1	0	-3	-3	8	-1
COC(=O)c1ccc(COc2ccc(C(C)(C)C)cc2)o1	13	5	22	4	1
CCN(CC)C(=S)SCC(=O)Nc1nc(=O)c2ccccc2s1	-70*	1	-75	3	0
O=C(NCCCNC(=O)c1cnccn1)c1cccc(Cl)c1	-2	2	-4	1	0
